Activity remaining data for 37 compounds are collected here from PubChem BioAssay AID743025 (Vanderbilt Specialized Chemistry Center, 2013).

SMILES strings stand for the structures. Values without a mark were called inactive. The source made the active and inactive calls.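 How the source made its calls: active means IC50 below 10 µM at human M5 in a calcium flux test, acting as a negative modulator; inactive means the rest.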

The target in the test is Muscarinic acetylcholine receptor M5 (Homo sapiens) (UniProt P08912). Description: inhibition of ACh-evoked M5 calcium signal – cell-based, single concentration, human M5 (AID 743025). Conditions: CHO-K1 hM5, ACh EC80 calcium flux, Fluo-4; at 10 µM; stronger effect = lower value. (Calcium flux is commonly read through the fluorescence of an indicator in the cells.)
Muscarinic acetylcholine receptor M5 (Homo sapiens), sequence (P08912 whole entry, looked up): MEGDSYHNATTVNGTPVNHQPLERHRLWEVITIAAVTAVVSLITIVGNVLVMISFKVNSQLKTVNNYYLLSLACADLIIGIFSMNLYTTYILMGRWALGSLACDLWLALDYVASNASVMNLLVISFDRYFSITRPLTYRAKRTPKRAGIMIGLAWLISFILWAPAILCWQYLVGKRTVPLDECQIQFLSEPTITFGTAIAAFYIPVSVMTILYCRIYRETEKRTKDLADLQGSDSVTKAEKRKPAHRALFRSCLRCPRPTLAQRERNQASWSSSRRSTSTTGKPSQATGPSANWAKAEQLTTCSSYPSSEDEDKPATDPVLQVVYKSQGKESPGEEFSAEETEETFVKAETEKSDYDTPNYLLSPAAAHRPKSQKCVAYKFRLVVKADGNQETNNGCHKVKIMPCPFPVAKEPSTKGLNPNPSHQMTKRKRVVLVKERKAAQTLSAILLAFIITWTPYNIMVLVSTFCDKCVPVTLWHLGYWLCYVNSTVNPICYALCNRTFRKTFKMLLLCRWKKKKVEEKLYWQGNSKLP
As to `O=C(Nc1ccc(F)cc1F)N1CCN2C(=O)c3ccccc3C12c1ccc(Cl)cc1` (configuration not stated), the activity remaining was 77.2%.
For `CSc1ccc(C(=O)N2CCN3C(=O)c4ccccc4C23c2ccccc2)cc1` (configuration not stated), the activity remaining was 58%.
Regarding `O=C(c1cccc(C(F)(F)F)c1)N1CCN2C(=O)c3ccccc3C12c1ccc(Cl)cc1` (configuration not stated), the activity remaining is 1.89% (active).
In the case of `O=C(c1ccc(OC(F)F)cc1)N1CCN2C(=O)c3ccccc3C12c1ccc(Cl)cc1` (configuration not stated), the activity remaining is 13.3% (active).
`CC(C)(C)NC(=O)N1CCN2C(=O)c3ccccc3C12c1ccccc1` (configuration not stated): the activity remaining was 83.8%.
Regarding `O=C(c1ccc2c(c1)OCO2)N1CCN2C(=O)c3ccccc3C12c1ccc(Cl)cc1` (configuration not stated), the activity remaining is 8.65% (active).
Under `COc1ccc(C23c4ccccc4C(=O)N2CCN3C(=O)c2ccccn2)cc1` (configuration not stated) stands 66.1%; under `O=C(c1cc(F)cc(F)c1)N1CCCN2C(=O)c3ccccc3C12c1ccc(Cl)cc1` (configuration not stated), 76.8%.
On to `O=C1c2ccccc2C2(c3ccccc3)N1CCN2C(=S)Nc1cccc(Cl)c1` (configuration not stated), for which the activity remaining was 93%.
As for `O=C1c2ccccc2C2(c3ccccc3)N(Cc3ccc(F)cc3)CCN12` (configuration not stated), the activity remaining is 80.8%.
`O=C(c1cc(F)cc(F)c1)N1CCN2C(=O)c3ccccc3C12c1ccccc1` (configuration not stated): the activity remaining was 4.21% (active).
Turning to `COc1ccc(C23c4ccccc4C(=O)N2CCN3C(=O)c2cccc(C)c2)cc1` (configuration not stated), the activity remaining is 61.1%.
Turning to `O=C(c1ccccc1)N1CCCN2C(=O)c3ccccc3C12c1ccc(Cl)cc1` (configuration not stated), the activity remaining was 82.5%.
Turning to `CCCCCC(=O)N1CCN2C(=O)c3ccccc3C12c1ccccc1` (configuration not stated), the activity remaining was 75.3%.
As to `O=C(c1ccc(-c2ccccc2)cc1)N1CCN2C(=O)c3ccccc3C12c1ccccc1` (configuration not stated), the activity remaining is 62.7%.
Take `CC(C)(C)C(=O)N1CCN2C(=O)c3ccccc3C21c1ccccc1` (configuration not stated): the activity remaining was 83.6%.
Consider `C=CCN1C[C@H](C)N2C(=O)c3ccccc3[C@@]12c1ccc(Cl)cc1`, for which the activity remaining is 64.3%.
In the case of `O=C(Nc1ccc(Cl)cc1)N1CCCN2C(=O)c3ccccc3C12c1ccccc1` (configuration not stated), the activity remaining is 84.5%.
With `COc1ccc(C(=O)N2CCN3C(=O)c4ccccc4C23c2ccccc2)cc1` (configuration not stated), the activity remaining was 77.7%.
Under `O=C(c1ccc(F)cc1)N1CCCC1c1ccccc1` (configuration not stated) stands 87%; under `Cc1ccc(C23c4ccccc4C(=O)N2CCN3C(=O)c2ccc(SC(F)(F)F)cc2)cc1` (configuration not stated), 10.9% (active).
With `O=C(c1ccncc1)N1CCN2C(=O)c3ccccc3C12c1ccc(Cl)cc1` (configuration not stated), the activity remaining was 72.4%.
Under `O=C(c1ccc(OC(F)(F)F)cc1)N1CCCN2C(=O)c3ccccc3C12c1ccc(Cl)cc1` (configuration not stated) stands 76.4%; under `Cc1cccc(C(=O)N2CCN3C(=O)c4ncccc4C23c2ccccc2)c1` (configuration not stated), 68.9%.
The figure for `Cc1ccc(C(=O)N2CCN3C(=O)c4ccccc4C23c2ccccc2)cc1` (configuration not stated) is 70.2%; for `Cc1ccc(C23c4ccccc4C(=O)N2CCN3C(=O)c2cccc(C(F)(F)F)c2)cc1` (configuration not stated) it is 28.8% (active).
`O=C(c1ccccc1)c1ccccc1C(=O)N1CCN(C(=O)c2ccccc2)CC1`: the activity remaining is 85.5%.
With `O=C(c1cc(F)cc(F)c1)N1CCN2C(=O)c3ccccc3C12c1ccc(F)cc1` (configuration not stated), the activity remaining was 69.3%.
For `COc1ccc(C(=O)N2CCN3C(=O)c4ccccc4C23c2ccc(Cl)cc2)cc1F` (configuration not stated), the activity remaining is 74%.
For the compound `O=C1c2ccccc2C2(c3ccccc3)N1CCN2C(=O)C1CCCC1` (configuration not stated), the activity remaining was 97.8%.
The figure for `O=C(c1cccnc1)N1CCN2C(=O)c3ccccc3C12c1ccccc1` (configuration not stated) is 74.8%; for `O=C(c1ccc(Cl)cc1)N1CCCN2C(=O)c3ccccc3C12c1ccccc1` (configuration not stated) it is 54% (active); for `O=C(c1ccc(C(F)(F)F)cc1)N1CCN2C(=O)c3ccccc3C12c1ccc(F)cc1` (configuration not stated) it is 70.2%.
For `COc1ccc(C23c4ccccc4C(=O)N2CCN3C(=O)c2ccccc2C)cc1` (configuration not stated), the activity remaining is 49.9% (active).
In the case of `O=C(c1ccc(F)cc1)N1CCCN2C(=O)c3ccccc3C12c1ccc(Cl)cc1` (configuration not stated), the activity remaining was 76%.
In the case of `O=C(c1ccco1)N1CCN2C(=O)c3ccccc3C12c1ccccc1` (configuration not stated), the activity remaining is 81.3%.
Consider `Cc1ccccc1C(=O)N1CCN2C(=O)c3ccccc3C12c1ccccc1` (configuration not stated), for which the activity remaining is 50.5% (active).
